Holding throughout (assay): DAPPL (digital affinity profiling via proximity ligation, sequencing); 10 mM Tris-HCl pH 7.5, 50 mM NaCl, 1 mM DTT, 4% glycerol, room temperature, 30 min; GST-TFs on glutathione beads, 16-mer random dsDNA library, 0.1% formaldehyde crosslink after washing; high values mean tight binding
What all share (conditions): protein: recombinant; tags: N-terminal GST; dsDNA, one strand shown

Assay [1] has as its target T1, ELK4 (Homo sapiens, UniProt P28324-2 1-405).
T1 sequence: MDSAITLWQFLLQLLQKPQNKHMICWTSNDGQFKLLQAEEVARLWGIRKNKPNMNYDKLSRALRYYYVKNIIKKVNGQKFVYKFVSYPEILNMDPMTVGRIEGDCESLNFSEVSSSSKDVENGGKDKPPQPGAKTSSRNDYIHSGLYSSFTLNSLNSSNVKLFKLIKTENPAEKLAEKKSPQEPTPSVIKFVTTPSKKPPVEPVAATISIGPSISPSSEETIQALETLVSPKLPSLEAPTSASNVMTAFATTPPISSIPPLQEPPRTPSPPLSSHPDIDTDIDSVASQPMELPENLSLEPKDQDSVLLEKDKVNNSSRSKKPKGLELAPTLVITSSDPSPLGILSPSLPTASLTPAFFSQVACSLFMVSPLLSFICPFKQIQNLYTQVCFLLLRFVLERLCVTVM
A digest of the protocol:
(§1)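 Sequencing on an Illumina NextSeq500 followed washing, crosslinking with 0.1% formaldehyde, proximity ligation (BsaI/T4 ligase, 1 h, 37 °C) and PCR amplification of pools that had been incubated for 30 min at room temperature with 200 nmole of a random double-stranded 16-mer DNA library in Tris/NaCl/DTT/glycerol buffer. Each pool held DNA-barcoded human transcription factors, expressed in yeast as GST fusions and captured on glutathione beads, plus a tag-only sample. Binding signal is a hexamer's read frequency for a factor divided by its frequency in the tag-only sample.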

The target of assay [2] is T2, ELF3 (Homo sapiens, UniProt P78545 1-371).
T2 sequence: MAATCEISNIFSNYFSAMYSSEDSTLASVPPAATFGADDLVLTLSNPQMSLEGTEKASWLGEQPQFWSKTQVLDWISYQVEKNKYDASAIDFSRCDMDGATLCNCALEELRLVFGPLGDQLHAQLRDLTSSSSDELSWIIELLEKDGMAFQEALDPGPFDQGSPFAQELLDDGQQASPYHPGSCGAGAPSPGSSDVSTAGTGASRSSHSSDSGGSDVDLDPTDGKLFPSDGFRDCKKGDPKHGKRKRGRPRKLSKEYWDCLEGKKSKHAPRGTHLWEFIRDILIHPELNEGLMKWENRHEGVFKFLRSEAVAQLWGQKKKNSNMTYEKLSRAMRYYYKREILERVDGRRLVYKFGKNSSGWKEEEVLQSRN
A digest of the protocol:
as §1

In assay [3] the target is ETV1 (Homo sapiens, UniProt P50549 1-477). In a few lines: as §1
For assay [4], the target named is T3, ERF (Homo sapiens, UniProt P50548 1-548).
T3 sequence: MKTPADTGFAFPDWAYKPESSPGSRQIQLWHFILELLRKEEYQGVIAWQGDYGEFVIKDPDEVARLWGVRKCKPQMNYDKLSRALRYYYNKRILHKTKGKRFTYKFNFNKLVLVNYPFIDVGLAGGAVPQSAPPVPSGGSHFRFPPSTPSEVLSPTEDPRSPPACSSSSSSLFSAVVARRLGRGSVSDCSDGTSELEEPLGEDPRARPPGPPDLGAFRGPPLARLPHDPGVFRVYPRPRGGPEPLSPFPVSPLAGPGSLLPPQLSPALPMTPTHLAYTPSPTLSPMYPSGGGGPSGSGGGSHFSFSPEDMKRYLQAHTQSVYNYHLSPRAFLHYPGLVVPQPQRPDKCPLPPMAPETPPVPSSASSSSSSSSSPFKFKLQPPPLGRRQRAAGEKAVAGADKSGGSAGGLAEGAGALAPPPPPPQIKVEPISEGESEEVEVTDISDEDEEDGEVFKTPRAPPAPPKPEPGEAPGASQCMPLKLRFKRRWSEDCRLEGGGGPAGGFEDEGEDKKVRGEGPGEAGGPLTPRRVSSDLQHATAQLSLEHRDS
In a few lines: as §1

The target of assay [5] is T4, ETV3L (Homo sapiens, UniProt Q6ZN32 1-361).
T4 sequence: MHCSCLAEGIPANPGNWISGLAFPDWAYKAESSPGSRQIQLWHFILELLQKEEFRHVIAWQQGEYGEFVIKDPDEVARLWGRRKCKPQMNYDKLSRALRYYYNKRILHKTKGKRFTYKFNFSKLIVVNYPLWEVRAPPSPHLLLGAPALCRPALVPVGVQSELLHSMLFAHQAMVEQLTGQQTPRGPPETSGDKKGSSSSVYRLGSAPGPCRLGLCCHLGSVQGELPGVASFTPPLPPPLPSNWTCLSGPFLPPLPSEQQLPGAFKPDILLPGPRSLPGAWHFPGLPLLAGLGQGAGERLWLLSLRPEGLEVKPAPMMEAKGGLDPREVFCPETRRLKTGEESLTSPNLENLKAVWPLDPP
A digest of the protocol:
as §1

In assay [6] the target is T5, ETS2 (Homo sapiens, UniProt P15036 1-469).
T5 sequence: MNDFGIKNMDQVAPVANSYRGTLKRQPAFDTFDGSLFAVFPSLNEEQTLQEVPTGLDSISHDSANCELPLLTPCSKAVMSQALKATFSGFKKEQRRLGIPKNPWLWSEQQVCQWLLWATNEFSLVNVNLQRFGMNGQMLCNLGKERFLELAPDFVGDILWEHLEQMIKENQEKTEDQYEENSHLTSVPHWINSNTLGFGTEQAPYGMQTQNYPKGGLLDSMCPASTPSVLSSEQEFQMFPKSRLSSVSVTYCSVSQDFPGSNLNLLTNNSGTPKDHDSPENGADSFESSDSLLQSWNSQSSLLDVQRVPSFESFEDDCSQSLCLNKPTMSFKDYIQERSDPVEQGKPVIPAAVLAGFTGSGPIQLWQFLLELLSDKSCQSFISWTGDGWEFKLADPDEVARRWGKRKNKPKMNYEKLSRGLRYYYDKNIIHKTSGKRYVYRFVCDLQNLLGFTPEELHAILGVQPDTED
A digest of the protocol:
as §1

Assay [7] addresses T6, SPDEF (Homo sapiens, UniProt O95238 1-335).
T6 sequence: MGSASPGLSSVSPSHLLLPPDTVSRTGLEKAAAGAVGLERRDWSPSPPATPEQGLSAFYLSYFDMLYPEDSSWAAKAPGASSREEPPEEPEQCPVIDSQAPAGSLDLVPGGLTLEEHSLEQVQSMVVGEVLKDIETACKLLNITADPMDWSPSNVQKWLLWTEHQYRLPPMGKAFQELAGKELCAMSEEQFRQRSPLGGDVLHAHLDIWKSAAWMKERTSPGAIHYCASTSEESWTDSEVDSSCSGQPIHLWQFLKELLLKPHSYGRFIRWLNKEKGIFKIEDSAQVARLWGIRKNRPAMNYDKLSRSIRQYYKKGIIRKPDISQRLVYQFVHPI
In a few lines: as §1

Assay [8] concerns the target T7, ETV7 (Homo sapiens, UniProt Q9Y603 1-341).
T7 sequence: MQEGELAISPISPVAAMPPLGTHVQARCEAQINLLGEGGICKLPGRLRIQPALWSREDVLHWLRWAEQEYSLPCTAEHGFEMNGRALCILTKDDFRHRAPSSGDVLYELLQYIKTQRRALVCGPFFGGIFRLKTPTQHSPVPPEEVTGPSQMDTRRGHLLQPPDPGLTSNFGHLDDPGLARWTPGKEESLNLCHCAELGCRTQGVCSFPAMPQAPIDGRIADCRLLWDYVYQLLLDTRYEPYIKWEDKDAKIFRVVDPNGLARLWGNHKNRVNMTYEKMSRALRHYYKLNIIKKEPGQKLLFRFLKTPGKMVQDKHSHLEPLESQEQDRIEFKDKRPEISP
In a few lines:
as §1

For assay [9], the target named is T8, ETV3 (Homo sapiens, UniProt P41162-2 1-143).
T8 sequence: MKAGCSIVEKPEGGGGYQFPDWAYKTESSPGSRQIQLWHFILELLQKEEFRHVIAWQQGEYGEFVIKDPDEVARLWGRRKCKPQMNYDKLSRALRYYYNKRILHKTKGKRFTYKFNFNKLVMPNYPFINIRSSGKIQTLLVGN
In a few lines: as §1

Assay [10] addresses ETV6 (Homo sapiens, UniProt P41212 1-452). A digest of the protocol: as §1

Chain of ETV1 (P50549 whole entry): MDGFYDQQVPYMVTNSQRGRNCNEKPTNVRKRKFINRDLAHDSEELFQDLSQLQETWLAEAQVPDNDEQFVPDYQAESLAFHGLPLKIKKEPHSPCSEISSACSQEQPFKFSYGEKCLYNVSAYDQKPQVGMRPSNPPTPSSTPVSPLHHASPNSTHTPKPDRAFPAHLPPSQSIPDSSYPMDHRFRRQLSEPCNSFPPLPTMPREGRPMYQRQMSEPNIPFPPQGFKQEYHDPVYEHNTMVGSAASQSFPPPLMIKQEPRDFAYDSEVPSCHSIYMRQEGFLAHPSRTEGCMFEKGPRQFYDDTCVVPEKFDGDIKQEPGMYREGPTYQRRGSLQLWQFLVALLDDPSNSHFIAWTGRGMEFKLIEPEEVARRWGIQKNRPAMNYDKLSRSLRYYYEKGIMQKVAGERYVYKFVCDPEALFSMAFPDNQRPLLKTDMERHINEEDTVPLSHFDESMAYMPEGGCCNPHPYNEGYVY
Chain of ETV6 (P41212 whole entry): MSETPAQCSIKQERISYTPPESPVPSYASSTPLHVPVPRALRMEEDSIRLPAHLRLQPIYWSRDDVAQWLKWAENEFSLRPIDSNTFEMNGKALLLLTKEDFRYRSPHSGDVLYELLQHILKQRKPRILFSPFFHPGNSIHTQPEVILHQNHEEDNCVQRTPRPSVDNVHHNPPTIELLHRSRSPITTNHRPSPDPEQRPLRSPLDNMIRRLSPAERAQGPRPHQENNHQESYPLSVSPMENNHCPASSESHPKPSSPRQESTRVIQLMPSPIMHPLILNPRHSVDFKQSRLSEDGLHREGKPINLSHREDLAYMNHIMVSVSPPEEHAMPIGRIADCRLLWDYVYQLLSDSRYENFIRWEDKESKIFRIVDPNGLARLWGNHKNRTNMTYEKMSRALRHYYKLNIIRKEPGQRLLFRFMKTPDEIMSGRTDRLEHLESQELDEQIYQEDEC

Turning to CGTTTA, the binding signal is 1.15 fold enrichment (6-mer frequency, TF over GST control) in assay [1]; 1.09 fold enrichment (6-mer frequency, TF over GST control) in assay [2]; 1.12 fold enrichment (6-mer frequency, TF over GST control) in [3]; 1.05 fold enrichment (6-mer frequency, TF over GST control) in [4]; 1.1 fold enrichment (6-mer frequency, TF over GST control) in assay [5]; 1.16 fold enrichment (6-mer frequency, TF over GST control) in assay [6]. For the same sequence, the binding signal in assay [7] was 1.14 fold enrichment (6-mer frequency, TF over GST control); in [8], 1.12 fold enrichment (6-mer frequency, TF over GST control); in assay [9], 1.05 fold enrichment (6-mer frequency, TF over GST control); in [10], 1.14 fold enrichment (6-mer frequency, TF over GST control).

Source of the values: publication PMC7862700, “An all-to-all approach to the identification of sequence-specific readers for epigenetic DNA modifications on cytosine”.
